PubChem BioAssay AID1117319 (Southern Research Institute, 2015)
Values joined by “and” are separate entries in the source; they are usually repeats but may differ in a detail not shown here. Equal entries are not always repeated. Hit rate of the full screen: of about 260,000 compounds, about 1,500 (0.58%) were called active. Inconclusive results (about 5%) are left out.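 The calls were made as follows: active = inhibition above a set limit at one or more doses, reproduced on every date tested; inconclusive = results disagree between test dates, or hit never tested in dose response; inactive = the rest.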 A selection follows. Measured potencies and affinities stand elsewhere.

Target: Virion infectivity factor (Human immunodeficiency virus type 1 group M subtype B (isolate BH10)) + Virion infectivity factor (Human immunodeficiency virus type 1 group M subtype B (isolate BRU/LAI)) + Virion infectivity factor (Human immunodeficiency virus type 1 group M subtype B (isolate PCV12)) + Virion infectivity factor (Human immunodeficiency virus type 1 group M subtype B (isolate HXB2)) + DNA dC->dU-editing enzyme APOBEC-3G (Homo sapiens) (UniProt P69720+P69721+P69722+P69723+Q9HC16)
Assay: HIV-1 Vif–A3G interaction blockers – biochemical, TR-FRET, GST-Vif 1-94, biotin-A3G peptide, dose response retest, primary screen (AID 1117319);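 also: Vif residues 1-94 fused to GST binding biotinylated APOBEC3G peptide 110-148; 0% = full assay without inhibitor and 100% = GST in place of GST-Vif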
Conditions: TR-FRET GST-Vif / biotin-A3G peptide binding; stronger effect = higher value

inhibition, inactive:
Cc1occc1-c1nnc(SCC(=O)Nc2ccccc2)n1C 1.99%
Oc1cccc(/C=N/N2CCN(c3ccccn3)CC2)c1 3.52%
CCN(CC)S(=O)(=O)c1cccc(-c2nn(-c3ccccc3)cc2/C=C(\C#N)C(=O)NCc2ccco2)c1 -3.43%
CCOc1ccc(CCNC(=O)C2CCN(S(=O)(=O)N3CCC(C)CC3)CC2)cc1OCC -6.54%
CCOc1ccc(CCNC(=O)C2CC=CCC2C(=O)OC(C)C)cc1OCC (stereo unspecified) 0.89%
CCOC(=O)c1[nH]c2cc(OC)c(OC)cc2c1NC(=O)CN1CCN(c2ccc(OC)cc2)C(C)C1 (stereo unspecified) 23%
Cc1cc(C(=O)N/N=C/c2ccc(-c3cccc(Cl)c3)o2)n[nH]1 -2.03%
Cc1ccc(-c2cc(N)n(-c3ccc(C)cc3)n2)cc1 -11.3%
Cc1ccc(-c2cc(N)n(-c3ccccc3)n2)cc1 -2.7%
CCOC(=O)c1ccc(N2C(=O)C3CC=C(C)CC3C2=O)cc1 (stereo unspecified) 24.6%
O=C(N/N=C/c1cccnc1)c1ccccc1 -11.7%
Cc1ncc(CO)c(/C=N/NC(=O)c2cc(Br)ccc2O)c1O 11%
O=C(N/N=C\c1cccnc1)c1ccccc1O -5.54%
COc1ccc(C(=O)N/N=C/c2c(CO)cnc(C)c2O)cc1 8.42%
Cc1ccc(NC2=NCCCCC2)cc1 0.64%
CCN(CC)C(=O)[C@H]1C[C@H](CC(=O)NC(C)(C)C)C(=O)N2CCc3c([nH]c4ccc(Cl)cc34)[C@]12C -8.68%
CNC(=O)CN(C1CCCCC1)S(=O)(=O)c1ccc(F)cc1 -2.39%
Cn1cccc1Cc1nnc(SCC(=O)NCc2ccco2)n1CCc1ccccc1 1.07%
Cn1cccc1/C=C1\CC(C(C)(C)C)C/C(=C\c2cccn2C)C1=O (stereo unspecified) 1.11%
CC1C/C(=C/c2cccn2C)C(=O)/C(=C/c2cccn2C)C1 (stereo unspecified) 32.9%
O=C1/C(=C/c2ccccc2)SC(=S)N1N1C(=O)C2CC2C1=O (stereo unspecified) -1.11%
CC(C)Cc1nnc(NC(=O)c2cccc(S(=O)(=O)N3CCN(C)CC3)c2)s1 3.22%
O=C(/C=C/c1ccccc1[N+](=O)[O-])OCC(=O)c1ccccc1 -4.21%
Cc1ccc(C(=O)CSc2nc3cccnc3n2C)cc1 6.72%
O=C(COc1cc(Cl)c(Cl)cc1Cl)NCCN1CCOCC1 8.15%
Cc1nnc(NC(=O)CCC(=O)NCc2ccco2)s1 6.21%
NC(=O)COC(=O)c1ccc(-c2ccccc2)cc1 -9.63%
NC(=O)COC(=O)c1ccc(C(=O)C(=O)c2ccccc2)cc1 4.49%
O=C(CSC(=S)N1CCOCC1)Nc1ncc2c(n1)CCCC2=O 1.41%
O=C(NCC(O)c1ccccc1)c1cccs1 (stereo unspecified) -7.1%
Cc1sc(NC(=O)c2ccco2)c(CN2CCN(c3ccccn3)CC2)c1C 17.2%
O=C(O)c1cc(-c2ccc(/C=N/Nc3ccc([N+](=O)[O-])cn3)o2)ccc1Cl 5.44%
NC(=O)N/N=C/c1ccc(-c2ccc([N+](=O)[O-])cc2)o1 0.97%
O=C(CCNC(=O)c1ccc([N+](=O)[O-])cc1)Nc1cc(Cl)ccc1N1CCOCC1 -3.46%
CCCCC(=O)NC(=S)Nc1cc(C(=O)O)ccc1OC 6.07%
CC(=O)NC(=S)Nc1cc(C(=O)O)ccc1Cl -3.72%
CCCCC(c1nnnn1CCOC)N1CCN(C(=O)c2ccco2)CC1 (stereo unspecified) 32.8% and -5.2%
Cc1ccc(CN(C)C(=O)CN2C(=O)NC3(CCCc4ccccc43)C2=O)c(C)c1 (stereo unspecified) -3.76%
CN(C)C(=O)CSc1nnc(Cc2ccccc2)n1Cc1ccco1 7.45%
O=C(Nc1cccc(-c2nnn(CC(=O)N3CCc4ccccc4C3)n2)c1)C1CCC1 -4.46%
CC(C)CC(=O)Nc1ccccc1-c1nnn(CC(=O)N2CCc3ccccc3C2)n1 10.6%
CC(=O)NCCOc1cccc2ccccc12 4.94%
CC(=O)NN1C(=O)/C(=C\c2ccc(Cl)cc2)SC1=S 7.42%
CC(=O)NN1C(=O)/C(=C\c2ccc(C)cc2)SC1=S -1.41%
CC(=O)NN1C(=O)/C(=C\c2ccccc2)SC1=S 1.87%
CC(=O)NN1C(=O)/C(=C/c2ccc(C(C)C)cc2)SC1=S -3.47%
O=C(c1nc(-c2ccccc2)n(-c2ccccc2)n1)N1CCCCCC1 2.5%
O=C(NNC(=O)c1cc(Cl)ccc1O)c1cccc(S(=O)(=O)N2CCOCC2)c1 4.69%
COc1cccc(C(=O)NCc2ccc(N3CCN(C(=O)OC(C)(C)C)CC3)cc2)c1 4.61%
CCN(CC)c1ccc(C(=O)Nn2cnc3ccccc3c2=O)cc1 -13%
Cc1cc(-c2csc(N)n2)c(C)n1Cc1ccco1 20.6%
CCNc1nc(-c2cc(C)n(Cc3ccco3)c2C)cs1 8.76%
Cc1ccccc1NS(=O)(=O)c1cc(C(=O)NCCSC2CCCCC2)ccc1C 4.25%
Cc1cc(C)c2c(=O)[nH]c(=O)n(Cc3ccccc3)c2n1 11.8%
CCCCCCCCn1c2c(c(=N)c3ccccc31)CCC2 1.93%
O=C1CN(/N=C/c2ccc([N+](=O)[O-])o2)C(=O)N1 6.04%
O=C1NC(=S)S/C1=C\c1cccc([N+](=O)[O-])c1 0.14%
CCC1(C)Cc2ccccc2-c2nc(NCCCO)n(-c3ccccc3)c(=O)c21 (stereo unspecified) -4.2%
CC(C)COC(=O)Nc1nnc(SCCOc2ccccc2)s1 -6.77%
O=C(c1cc2c(s1)-c1ccccc1OC2)N1CCN(c2ccccn2)CC1 -16.4%
CCOc1cc(C(=O)OCC(=O)Nc2cc(C)on2)cc(OCC)c1OCC -2.84%
Clc1ccc(OCc2nn3c(-c4ccco4)nnc3s2)cc1 2%
Clc1ccc(OCc2nn3c(-c4ccccc4)nnc3s2)c(Cl)c1 -0.95%
COc1ccc(CN(C)C2CCCCC2)c(C)c1C -2.5%
COc1ccccc1NC(=O)CSc1nnc(CC(=O)Nc2ccccc2C)n1C -12.1%
CCOc1cccc(N2C(=O)CC(N3CCN(c4nc5ccccc5s4)CC3)C2=O)c1 (stereo unspecified) -1.33%
O=C(N/N=C/c1ccc(O)c([N+](=O)[O-])c1)c1ccncc1 -22.5%
Clc1cccc(/C=N\Nc2nccs2)c1 -1.1%
COc1ccc(C(=O)NCc2ccncc2)cc1OC 24.8%
O=C(O)c1cc(N=Nc2c(O)[nH]c3ccc([N+](=O)[O-])cc23)ccc1Cl 10%
Cc1onc(-c2c(Cl)cccc2Cl)c1NC(=O)NNc1c(Cl)cncc1Cl -3.28%
CCOC=C1SC(=S)N(c2ccccc2OC)C1=O -1.46%
COc1ccccc1NC(=S)N1CCCCCC1 -0.41%
CC(=O)Nc1ccc(NC(=O)CCc2ccc(C)o2)cc1 3.07%
CCc1ccc(CCC(=O)Nc2ccc(S(N)(=O)=O)cc2)o1 68.2%
O=C(COC(=O)COc1cccc(Br)c1)NCc1ccc2c(c1)OCO2 -4.12%
CCOc1ncccc1C(=O)OCC(=O)c1c(N)n(C)c(=O)n(C)c1=O -0.62%
CCN(CC(=O)Nc1c(F)cccc1F)C(=O)c1c(-c2ccccc2Cl)noc1C 10.1%
C=CCn1c(COc2ccc(Cl)cc2)nnc1SCc1ccc(C#N)cc1 -5.86%
CCc1c(C)[nH]c2ccccc2c1=O 22.4%
Cc1[nH]c2ccccc2c1-c1nc2ccccc2[nH]1 24.1%
CCOc1ccc(CCNC(=O)CS(=O)Cc2nc(-c3ccc(C)cc3)oc2C)cc1 (stereo unspecified) 5.23%
COc1ccc(N2CCN(Cc3cc(=O)oc4cc(C)c(Cl)c(C)c34)CC2)cc1 4.75%
O=C(NCCN1CCN(c2ccccc2)CC1)C1CCN(S(=O)(=O)c2cccc3nsnc23)CC1 -4.91%
O=C(NCCc1ccccc1)C1CCN(S(=O)(=O)c2cccc3nonc23)CC1 -0.8%
Cc1cc(=O)[nH]c(SCCCOc2ccccc2Cl)n1 -1.03%
CCSc1n[nH]c2nc3c(c(=O)n12)C1(CCCCC1)Cc1ccccc1-3 -15.1%
CCN(CC)C(=O)CSc1nnc(-c2ccccn2)n1-c1ccccc1OC -5.38%
Oc1c(Br)cc(Cl)cc1C=Nc1ccc(N2CCOCC2)cc1 29.3%
O=[N+]([O-])c1cc(Cc2ccccc2)cc(C=Nc2ccc(N3CCOCC3)cc2)c1O 23.6%
COc1cccc(C(=O)Nc2ccc(NC(=O)c3ccco3)c(Cl)c2)c1 -3.2%
Cc1ccc(-c2cc(C(F)(F)F)n3nc(C(=O)Nc4ccon4)cc3n2)cc1C 10.8%
Cc1nccn1CC(=O)N/N=C/c1cccc(O)c1 2.96%
COc1ccc(/C=N/NC(=O)Cn2ccnc2C)cc1OC -2.05%
CNC(=O)C(=O)N/N=C/c1ccc(Br)cc1 17.2%
COc1ccc(NC(=O)COc2ccccc2Cl)cc1S(=O)(=O)N1CCCCC1 11.7%
